In PubChem BioAssay AID1851 (National Center for Advancing Translational Sciences (NCATS), 2009) one finds AC50 and activity, negative = inhibition data, which are given here for 88 compounds.

One may read the AC50 as the concentration giving half of the maximal activity seen.

Values joined by “and” are separate entries in the source; they are usually repeats but may differ in a detail not shown here. Equal values may be shown once. Out of some 16,000 compounds screened, about 4,000 (25%) were called active. About 26% were inconclusive and are not listed. The call rests on the fitted dose curve; in most records, active means well fitted curve in the direction sought with a large enough effect; inconclusive means small, poorly fitted or top-dose-only effect, or effect the other way; inactive means no such curve, though single readings can be large or run the other way. A selection follows. A structure can be active in one record and inactive in another.
On the % scale 0 is the no-effect control and ±100 the full control effect.

Cytochrome P450 2C9 (Homo sapiens), sequence (P11712 whole entry, looked up): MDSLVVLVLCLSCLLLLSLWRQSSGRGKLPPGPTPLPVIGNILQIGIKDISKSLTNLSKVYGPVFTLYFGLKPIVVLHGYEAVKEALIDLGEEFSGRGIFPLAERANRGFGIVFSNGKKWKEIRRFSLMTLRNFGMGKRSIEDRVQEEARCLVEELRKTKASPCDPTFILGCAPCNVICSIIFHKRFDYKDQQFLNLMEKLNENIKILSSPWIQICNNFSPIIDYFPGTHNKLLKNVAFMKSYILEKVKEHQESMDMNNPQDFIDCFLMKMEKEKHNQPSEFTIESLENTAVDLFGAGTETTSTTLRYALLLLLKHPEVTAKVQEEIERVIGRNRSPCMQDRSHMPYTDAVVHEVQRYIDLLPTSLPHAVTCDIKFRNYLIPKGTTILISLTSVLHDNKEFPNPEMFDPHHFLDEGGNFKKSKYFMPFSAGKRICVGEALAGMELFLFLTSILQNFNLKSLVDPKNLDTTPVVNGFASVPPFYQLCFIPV

The experiment has as its target Cytochrome P450 2C9 (Homo sapiens) (UniProt P11712). The experiment in a line: Cytochrome panel assay with activity outcomes. To be noted: recombinant CYP, pro-luciferin dealkylation, luminescence, p450-cyp2c9; series mostly up to 57.1 µM.
On to `O=C(c1cccc(F)c1)N1CCC2(CCCN(c3ccccc3)C2)CC1`, for which the AC50 is 10 µM (active).

For `CCN1CCc2c(sc(NC(=S)NC(=O)c3ccccc3)c2C#N)C1`, the AC50 entry is “inactive”.

On to `CCCN=Cc1c(CCC)[nH]n(-c2nc3ccccc3s2)c1=O`, for which the AC50 is 10 µM (active).

For the compound `CCOC(=O)/C(C#N)=C1/SC(CC)C(=O)N1c1ccc(Br)cc1` (stereo not drawn), the half-maximal activity concentration (AC50) is 12.6 µM (active).

`COC(=O)c1sccc1NC(=O)c1cc(-c2ccc(C)cc2C)nc2ccccc12`: the AC50 is 2.24 µM (active).

Regarding `Oc1ccc2ccccc2c1/C=C\c1ccc2c(Br)cc(Br)c(O)c2n1`, the AC50 was 2.51 µM (active).

With `O=C(NCc1cccnc1)c1sc2cc(Cl)ccc2c1Cl`, the AC50 is 10 µM (active).

Regarding `O=C(/C=C/c1cccnc1)c1ccc(NC(=O)c2cccc(Br)c2)cc1`, the half-maximal activity concentration (AC50) is 4.47 µM (active).

Consider `CC(=O)OC[C@@H]1O[C@@H](O/N=C2/C[C@@H](O)[C@@H](O)[C@@H]3[C@H]4C(=O)N(c5ccc(F)cc5F)C(=O)[C@@H]4CC[C@H]23)[C@H](OC(C)=O)[C@H](OC(C)=O)[C@@H]1OC(C)=O`, for which the activity, negative = inhibition is 29.1% [at 11.4 µM] (inactive).

With `Cc1cc(C)c2nc(-c3ccccn3)cc(C(=O)Nc3ccc(S(=O)(=O)Nc4cc(C)on4)cc3)c2c1`, the half-maximal activity concentration (AC50) was 7.08 µM (active).

With `CC(O)CN(CCC(N)=O)CCC(N)=O` (stereo not drawn), the AC50 result is “inactive”.

With `CCCNC1CCS(=O)(=O)C1` (stereo not drawn), the AC50 entry is “inactive”.

As for `C=CC1=C(C(=O)O)N2C(=O)[C@@H](NC(=O)/C(=N\OCC(=O)O)c3csc(N)n3)[C@@H]2SC1`, the AC50 entry was “inactive”.

As for `COc1cc(C)ccc1OCCOc1cc(C)ccc1Cl`, the concentration at half-maximal activity (AC50) was 0.794 µM (active).

For the compound `Cc1cnc(CNc2nc(-c3ccoc3)nc3ccccc23)cn1`, the activity, negative = inhibition is -6.46% [at 2.29 µM] (inactive).

Regarding `COc1cccc(Cn2c(=O)c(-c3cc(F)cc(F)c3)nc3cnc(N(C)C)nc32)c1`, the AC50 entry was “inactive”.

As to `CC(C)Cn1c(-c2ccc(Cl)cc2)cnc1SCC(=O)N1CCOCC1`, the AC50 is 14.1 µM (active).

On to `O=C(Nc1ccc2oc(-c3ccccc3F)nc2c1)c1ccc2c(c1)OCCO2`, for which the concentration at half-maximal activity (AC50) was 8.91 µM (active).

For the compound `O=C1c2ccccc2-c2ccc(NC(=O)[C@H]3CCCC[C@@H]3C(=O)O)cc21`, the activity, negative = inhibition was -10.8% [at 11.4 µM] (inactive).

For `CCn1nc(C)c(NC(=O)/C=C/c2cnn(C)c2C)c1C`, the AC50 result is “inactive”.

With `COc1cc(S(C)=O)ccc1-c1nc2ncccc2[nH]1` (stereo not drawn), the AC50 result is “inactive”.

As to `Cc1cccc(C)c1NC(=O)C[N+](C)(C)C`, the AC50 result was “inactive”.

In the case of `COc1ccc(CNc2cc(-c3cccnc3)ncn2)c(OC)c1`, the activity, negative = inhibition is 17.1% [at 2.29 µM] (inactive).

For the compound `Cc1ccc(C(=O)Nc2cc(Cl)ccc2OC(=O)c2ccc(C)cc2)cc1`, the AC50 is 14.1 µM (active).

In the case of `COc1ccc2[nH]c(-c3ccccc3)c(CCNC(C)=O)c2c1`, the half-maximal activity concentration (AC50) is 15.8 µM (active).

`NC1=NC2(CCCCC2)N=C(Nc2ccc(F)cc2F)N1`: the AC50 result was “inactive”.

Turning to `CCNc1ncc2ncc(=O)n(Cc3ccc(F)cc3)c2n1`, the concentration at half-maximal activity (AC50) was 20 µM (active).

With `COc1ccc(CSc2nnnn2C)cc1[N+](=O)[O-]`, the AC50 result was “inactive”.

As for `Cc1ccccc1NC(=O)c1cnc(Nc2nc3ccccc3s2)nc1C`, the AC50 entry was “inactive”.

Consider `C=CCOc1c2ccc(C(=O)NC3CCCc4ccccc43)cc2nn1C` (stereo not drawn), for which the AC50 entry was “inactive”.

With `COc1ccccc1-c1cc(NCc2cnc(C)cn2)ncn1`, the activity, negative = inhibition is 9.42% [at 2.29 µM] (inactive).

Turning to `Cc1cnn(CCC(=O)NNC(=S)Nc2ccc(F)cc2)c1`, the AC50 entry was “inactive”.

With `OC(CN1CCCCC1)CN1CCCCC1`, the AC50 entry was “inactive”.

Regarding `C[C@@]1(C(NC(=O)c2ccc(-c3ccccc3)cc2)c2ccc(Cl)cc2)C[C@H]1C1CCCCC1` (stereo partly drawn), the AC50 entry was “inactive”.

As for `CCOC(=O)c1cccc2c1-c1ccccc1/C2=N/O`, the AC50 was 8.91 µM (active).

In the case of `C(=C\c1nnc(-c2cccs2)o1)/c1ccccc1`, the half-maximal activity concentration (AC50) was 14.1 µM (active).

For the compound `Clc1cccc(Cl)c1NC1=NCCN1`, the half-maximal activity concentration (AC50) entry was “inactive and 7.94 µM (active)”.

Regarding `CC[C@H]1C2=C3C(CC[C@H]4C(OCc5ccc(F)cc5C(F)(F)F)OC[C@](C)([C@@H]34)N(C(=O)OC(C)(C)C)C2)C(COC)C1COC` (stereo partly drawn), the AC50 entry is “inactive”.

For the compound `COC(=O)CNC(c1ccccc1Cl)c1cc(Br)ccc1NC(=O)CCN1CCOCC1` (stereo not drawn), the AC50 is 15.8 µM (active).

For the compound `Cc1cccc(NC(=S)NC(=O)CCc2ccccc2)c1`, the AC50 is 7.94 µM (active).

For the compound `C/C(CCC(=O)OC[C@@H]1O[C@H](C#Cc2ccccc2)C=C[C@@H]1Oc1ccc(C)cc1)=N/OC[C@@H](C)[C@H](OCc1ccccc1)C(C)C`, the activity, negative = inhibition was 12.5% [at 11.4 µM] (inactive).

On to `COC(=O)c1ccc(Oc2cc(C)nc(-n3nc(C)cc3C)n2)cc1`, for which the AC50 is 25.1 µM (active).

As for `C[C@](O)(c1ccccc1)c1nccc2ccccc12`, the activity, negative = inhibition was -17.3% [at 11.4 µM] (inactive).

For the compound `C#CCCCO/N=C1/[C@H]2O[C@@H]2[C@@H](O)[C@H]2[C@H]1CCn1c(=O)n([C@@H](CC)c3ccccc3)c(=O)n12`, the activity, negative = inhibition was 4.97% [at 11.4 µM] (inactive).

As to `CCc1c2c(nc3ccc(OC)cc13)COC2`, the AC50 entry is “inactive”.

As for `C[C@@H]1C(=O)N(C)C(=O)c2nc[nH]c21`, the AC50 entry was “inactive”.

With `Cc1cc(C)n(-c2nc(NCC(C)O)c3c4c(sc3n2)COC(C)(C)C4)n1` (stereo not drawn), the AC50 was 15.8 µM (active).

On to `Fc1ccc(Nc2ccnc(-c3ccoc3)n2)cc1`, for which the activity, negative = inhibition was 9.66% [at 2.29 µM] (inactive).

`COc1ccc(NC2=NCC(=O)N2Cc2cccs2)cc1`: the concentration at half-maximal activity (AC50) was 14.1 µM (active).

Take `CC(C)NC(=O)CC(=O)N/N=C/c1ccc(F)cc1`: the AC50 entry is “inactive”.

Consider `CC(C)Oc1ccc(CSC(=N)N)cc1`, for which the AC50 entry is “inactive”.

In the case of `O=C(O)CC[C@@H](C(=O)O)N1C(=O)[C@@H]2[C@@H]3CC[C@H](C3)[C@@H]2C1=O`, the activity, negative = inhibition was 12.5% [at 11.4 µM] (inactive).

`CCC(C)NS(=O)(=O)c1ccc(OCC(=O)NCC2CCCO2)cc1` (stereo not drawn): the AC50 result is “inactive”.

As to `CCCc1ccc(C2C3=C(CC(C)(C)CC3=O)NC3=C2C(=O)c2ccccc23)cc1` (stereo not drawn), the concentration at half-maximal activity (AC50) is 7.94 µM (active).

As to `Cc1cc(N)n(-c2ccccc2)n1`, the AC50 entry is “inactive”.

For `Nc1nc(=O)c2[nH]cnc2n1O`, the activity, negative = inhibition was -5.05% [at 11.4 µM] (inactive).

Take `COc1cccc(Cn2c(=O)c(CCc3ccccc3)nc3cnc(N4CCN(C)CC4)nc32)c1`: the concentration at half-maximal activity (AC50) is 25.1 µM (active).

For `CCCN(CCC)C(=O)[C@@H](CCC(=O)O)NC(=O)c1ccccc1`, the AC50 entry is “inactive”.

As to `O=C(/C=C/c1ccc2c(c1)OCO2)NCCSCc1cccc(Cl)c1`, the half-maximal activity concentration (AC50) was 5.01 µM (active).

For `CC(=O)NCCNc1ncnc2ccc(-c3ccc4c(c3)OCO4)cc12`, the activity, negative = inhibition was 5.09% [at 2.29 µM] (inactive).

For `COc1ccc(NC(=O)N2CCC3(CC2)CCN(C(=O)c2csnn2)CC3)cc1`, the AC50 result is “inactive”.

In the case of `N.N.O=C(O)C1(C(=O)O)CCC1.[Pt]`, the half-maximal activity concentration (AC50) was 3.98 µM (active).

With `CCCCNC(=O)C(=O)c1ccccc1NC(C)=O`, the AC50 result was “inactive”.

With `CCOc1cc(CC(=O)N[C@@H](CC(C)C)c2ccccc2N2CCCCC2)ccc1C(=O)O`, the AC50 entry was “inactive”.

On to `N[C@H](C(=O)O)c1cccc(O)c1`, for which the AC50 result was “inactive”.

As for `CCOC(=O)c1sc2nc3c(cc2c1N)COC(C)(CC)C3` (stereo not drawn), the AC50 was 10 µM (active).

With `COc1cccc(Cn2c(=O)c(-c3cccs3)nc3cnc(N4CCNCC4)nc32)c1`, the AC50 was 12.6 µM (active).

Regarding `CCc1c2c(nc3cccc(OC)c13)OC(CC)C2` (stereo not drawn), the AC50 result is “inactive”.

Regarding `CC1(C)N=C(N)N=C(N)N1CCCCc1ccccc1`, the activity, negative = inhibition was 1.42% [at 11.4 µM] (inactive).

`Cc1c(NC(=O)CN2CCN(c3ccccc3)CC2)c(=O)n(-c2ccccc2)n1C`: the AC50 entry is “inactive”.

For the compound `O=C(N/N=C/c1ccncc1)c1cc([N+](=O)[O-])cc([N+](=O)[O-])c1O`, the half-maximal activity concentration (AC50) is 0.0631 µM (active).

Regarding `O=C(Oc1ccc(OC(=O)c2ccco2)c(S(=O)(=O)c2ccc(Br)cc2)c1)c1ccco1`, the AC50 was 0.708 µM (active).

`CC(=O)N1CCN(C(=O)CC2OC(=O)c3ccccc32)CC1` (stereo not drawn): the half-maximal activity concentration (AC50) was 15.8 µM (active).

In the case of `CCN(CC)CCNC(=O)c1cc(Cl)c(N)cc1OC`, the AC50 result was “inactive”.

For `COc1ccc(-n2c(=O)cnc3cnc(N(C)C)nc32)cc1`, the AC50 entry is “inactive”.

In the case of `O=C(c1ccncc1)N1CCC2(CCN(Cc3ccccc3)CC2)CC1`, the AC50 result is “inactive”.

For `C[C@@H](C(=O)NCCc1c[nH]c2ccccc12)[C@H]1C[C@]1(C)[C@H](NC(=O)OCc1ccccc1)c1ccccc1`, the AC50 is 0.631 µM (active).

Consider `NS(=O)(=O)c1cc2c(cc1Cl)N[C@@H](C(Cl)Cl)NS2(=O)=O`, for which the AC50 result is “inactive”.

As for `CN(C)C(=O)c1ccc(-c2nc(NCc3cccnc3)c3ccccc3n2)cc1`, the activity, negative = inhibition is 8.86% [at 2.29 µM] (inactive).

With `CCNc1ncc2nc(-c3ccc(F)cc3)c(=O)n(-c3ccc(OC)cc3)c2n1`, the AC50 result is “inactive”.

Consider `COc1ccccc1N1CCN(C(=O)/C=C/c2ccc3c(c2)OCO3)CC1`, for which the AC50 is 14.1 µM (active).

For `COC(=O)C1=C(C)NC(=O)NC1c1ccsc1` (stereo not drawn), the AC50 result is “inactive”.

Turning to `C#CCSc1nc(Cc2ccc(Cl)cc2)nc2ccccc12`, the concentration at half-maximal activity (AC50) is 2.82 µM (active).

Consider `CN(C)CCC=C1c2ccccc2C=Cc2ccccc21`, for which the AC50 entry was “inactive”.

As to `Cn1c(=O)c2c(nc(NCCNc3nc4c(c(=O)n(C)c(=O)n4C)n3C)n2C)n(C)c1=O`, the activity, negative = inhibition was 3.94% [at 11.4 µM] (inactive).

In the case of `CC(=O)[C@H]1CC[C@H]2[C@@H]3C=CC4=CC(=O)CC[C@@]4(C)[C@H]3CC[C@]12C`, the activity, negative = inhibition was -25% [at 25.6 µM] (inactive).

Turning to `CCOC(=O)c1c(NC(=O)CSc2nnc(C)s2)sc2c1CCCCC2`, the AC50 was 11.2 µM (active).

Consider `Cc1noc(C)c1-c1nccc(N2CCOCC2)n1`, for which the activity, negative = inhibition is 7.39% [at 2.29 µM] (inactive).
